Laboratory results as given in PubChem BioAssay AID588676 (Johns Hopkins Ion Channel Center, 2011).
Hit rate of the full screen: of about 310,000 compounds, about 3,900 (1.3%) were called active.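 The calls were made as follows: active = calcium-response B-score plate-corrected more than 3 library SD below zero, starting fluorescence within 5 deviations, no agonist response on first addition; inactive = the rest.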 What follows is part of a selection rich in actives, with near analogues and random picks from the rest.

biological target: Mas-related G-protein coupled receptor member X1 (Homo sapiens) (UniProt Q96LB2); assay: blockade of BAM8-22-evoked MrgX1 calcium response – HEK293 cells, Fluo-4 calcium flux, primary screen (AID 588676); settings: Fluo-4, BAM8-22 antagonism, at 10 µM; hits give low values;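 as to B-score: peak minus trough fluorescence over baseline after final BAM8-22 challenge near maximal dose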
Sequence (Q96LB2 whole entry, looked up): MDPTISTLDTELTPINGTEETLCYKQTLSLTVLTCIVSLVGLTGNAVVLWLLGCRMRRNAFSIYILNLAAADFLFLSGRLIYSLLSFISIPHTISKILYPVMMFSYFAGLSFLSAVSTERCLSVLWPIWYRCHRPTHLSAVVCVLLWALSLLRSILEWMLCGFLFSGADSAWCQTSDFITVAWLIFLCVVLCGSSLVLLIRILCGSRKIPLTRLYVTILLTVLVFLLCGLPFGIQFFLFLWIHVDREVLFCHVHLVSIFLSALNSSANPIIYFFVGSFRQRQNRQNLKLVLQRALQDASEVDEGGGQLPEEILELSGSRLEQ

B-score, active:
COC(=O)c1sccc1NS(=O)(=O)c1ccc(F)cc1F -4.66
CC(=O)Nc1ccc(OC(=O)COc2ccc(Br)cc2)cc1 -4.53
CC(C)(C)n1c(=O)[nH]c2c(c1=O)CCC2 -7.85
O=C(NC(Nc1nc2ccc([N+](=O)[O-])cc2s1)(C(F)(F)F)C(F)(F)F)c1ccccc1 -6.28
COC(=O)c1sc(-c2ccc(C(C)(C)C)cc2)cc1NC(=O)/C=C/C(=O)O -9.91
NS(=O)(=O)c1ccc(NC(=S)Nc2ccc(Br)c(Cl)c2)cc1 -5.41
CCOC(=O)c1c(NC(=O)CNC2CCCc3ccccc32)sc(C(N)=O)c1C (stereo not drawn) -4.67
O=C(CSc1nncn1-c1cccnc1)N1CCOCC1 -5.04
C=CCNC(=O)c1cc(-c2ccccc2O)on1 -5.5
C=CCSc1nc(Cc2ccc(Cl)cc2)nc2ccccc12 -5.91
O=c1cc(CO)oc(C(Nc2cccc([N+](=O)[O-])c2)c2ccccn2)c1O (stereo not drawn) -4.59
CCCCC(=O)Nc1ccc2c(c1)C(=O)NC2=O -4.77
COC1=CCC2([N+](=O)[O-])CN(CC(=O)O)CC1([N+](=O)[O-])C2 (stereo not drawn) -5.87
C=CCn1nc(-c2ccccc2)c2c(C)onc2c1=O -6.96
CCN(CC)CC(=O)Nc1nn(-c2ccccc2)nc1C(N)=O -7.03

B-score, inactive:
Cc1ccc(NC(=O)Nc2cccnc2)cc1
COc1cc(NC(=O)CN(C)S(=O)(=O)c2ccc3nc(C)sc3c2)cc(OC)c1
O=C(Nc1ccc(F)c([N+](=O)[O-])c1)C1CC(=O)N(Cc2ccccc2)C1 (stereo not drawn)
CCOC(=O)C1C(=O)NC(N2CCN(c3ccccc3)CC2)=NC1c1ccco1 (stereo not drawn)
C=CCNC(=O)c1sc(SC)cc1-c1ccc(Cl)cc1
Cc1cccc(C)c1NC1=NC(=S)N(c2ccc(N(C)C)cc2)C1(C)C
CCOC(=O)c1cc(NC(=O)SCC(=O)O)c(C)nc1C
COc1cc2c(C(=O)N3CCN(C)CC3)c(CSc3ccccc3)n(C)c2cc1Br
CC(C)(C)NC(=O)NC(=O)COC(=O)C1(C)CC1(Cl)Cl (stereo not drawn)
COc1ccc(N2C(=O)C(CC(=O)Nc3ccccc3)N(Cc3ccc(OC)c(OC)c3)C2=O)cc1 (stereo not drawn)
CCCN1C2CCCC1CC(NC(=O)NC13CC4CC(CC(C4)C1)C3)C2 (stereo not drawn)
C=CCOc1cccc(C2C(C(=O)c3ccc(C)o3)=C(O)C(=O)N2CCCn2ccnc2)c1 (stereo not drawn)
c1ccc(-c2cc3c(NCC4COc5ccccc5O4)ncnc3s2)cc1 (stereo not drawn)
CC(C)OCCCNC(=O)c1cc(Sc2ccc(F)cc2)nc2ccccc12
Cc1ccc(-n2cnc3ncnc(-c4ccccc4)c32)cc1
CN(C)S(=O)(=O)c1ccc(N2CCCC2)c(C(=O)NCc2ccccc2)c1
COc1ccccc1CNC(=O)C1CCN(S(=O)(=O)c2ccc3c(c2)OCCO3)CC1
CCc1nn(-c2cc(Oc3cccc4ccccc34)nc(-c3ccccc3)n2)c(N)c1C#N
Cc1ccc2cc3cc(C(=O)N4CCCCCC4)oc3nc2c1
COc1ccc(S(=O)(=O)N2CCCC2)c(C)c1C
O=C(NCC(=O)N1CCN(c2ncc(C(F)(F)F)cc2Cl)CC1)c1ccc(Br)o1
CCOC(=O)c1c(NC(=O)CSc2nccc(=O)[nH]2)sc(C)c1C
Nc1ccc(SCCN2C(=O)c3ccccc3C2=O)cc1
O=C(O)c1ccc(Cn2c(=S)[nH]c3cc(Cl)ccc3c2=O)cc1
CN(Cc1ccccc1)C(=O)C(=O)c1cn(CC(=O)N2CCCC2)c2ccccc12
CCOc1ccc2nc(NC(=O)c3cc([N+](=O)[O-])ccc3N3CCOCC3)sc2c1
COc1cc2ccccc2cc1C(=O)N(CCN(C)C)c1nc2c(F)cccc2s1
CCCCC1(C(=O)OCC)NC(c2ccc(O)cc2)C2C(=O)N(c3ccccc3)C(=O)C21 (stereo not drawn)
O=C(N/N=C/c1cc(Cl)cc([N+](=O)[O-])c1O)C(O)(c1ccccc1)c1ccccc1
Cc1ccc(/C=N/NC(=S)Nc2cccc(S(=O)(=O)N(C)C)c2)o1
COc1ccccc1OCCC(=O)OCC(=O)NCc1ccccc1
O=C(O)CCc1nc2cc(Cl)ccc2n(Cc2ccccc2)c1=O
COc1cc(C(=S)N2CCOCC2)cc(OC)c1OC(=O)c1cc([N+](=O)[O-])c(C)c([N+](=O)[O-])c1
COc1ccccc1C(=O)N/C(=C/c1ccco1)C(=O)Nc1ccc(C(=O)O)cc1
O=C1CCC(C(=O)N2CCCCO2)CN1Cc1cccc(C(F)(F)F)c1 (stereo not drawn)
O=C(NCC(c1cccs1)N1CCOCC1)c1cc(Cl)ccc1[N+](=O)[O-] (stereo not drawn)
O=C(CCS(=O)(=O)c1cccc2nonc12)NCCc1ccccc1Cl
Cc1cccc(NC(=O)Cc2ccc(Br)cc2)n1
Cc1cccc(NC(=O)N(Cc2cc3cc(C)cc(C)c3[nH]c2=O)CC2COCCO2)c1 (stereo not drawn)
CCCCCCn1c(CN2CCCC(C)C2)nc2c1c(=O)n(C)c(=O)n2C (stereo not drawn)
CCOCCCN1C(=O)C2C(C(=O)Nc3ccc(OCC)cc3)C3C=CC2(O3)C1C(=O)NC1CCCCC1 (stereo not drawn)
NC(=O)C1(C(N)=O)OC1c1ccc(Cl)cc1Cl (stereo not drawn)
Cc1cccc(N2CCN(C(=O)C3CCN(S(=O)(=O)c4cnc[nH]4)CC3)CC2)c1C
O=C(CN1CCN(c2ccc(O)cc2)CC1)Nc1ccc(-c2ccccc2)cc1
CCOC(=O)c1c(C)nc(-c2ccccc2)nc1NC(=O)C(C)C
N#CC1=C(N)C(C#N)(C#N)[C@H](c2ccsc2)[C@H]2COCC=C12
O=C(c1cc(-c2ccc(Cl)s2)nc2ccccc12)N1CCOCC1
CCOc1ccc(NC(=O)c2ccc(NC(=O)COC(=O)c3ccc(NC(=O)CC#N)cc3)cc2)cc1
CCn1c(SCC(=O)NC2CC2)nnc1-c1ccccc1OC
CN(C)CCc1c[nH]c2ccc(Cn3cncn3)cc12
O=S(=O)(ON(c1ccccc1)S(=O)(=O)c1ccccc1)c1ccccc1
Cc1cccc(Nc2nc(-c3ccccc3)cs2)n1
Oc1cc(O)c2c(c1)OC(c1ccc(O)c(O)c1)C(O)C2 (stereo not drawn)
